Common to all, as to test: DAPPL (digital affinity profiling via proximity ligation, sequencing); 10 mM Tris-HCl pH 7.5, 50 mM NaCl, 1 mM DTT, 4% glycerol, room temperature, 30 min; GST-TFs on glutathione beads, 16-mer random dsDNA library, 0.1% formaldehyde crosslink after washing; high values mean tight binding
Common to all, as to conditions: protein: recombinant; tags: N-terminal GST; dsDNA, one strand shown

In one experiment the target is T1, SPIC (Homo sapiens, UniProt Q8N5J4 1-248).
T1 sequence: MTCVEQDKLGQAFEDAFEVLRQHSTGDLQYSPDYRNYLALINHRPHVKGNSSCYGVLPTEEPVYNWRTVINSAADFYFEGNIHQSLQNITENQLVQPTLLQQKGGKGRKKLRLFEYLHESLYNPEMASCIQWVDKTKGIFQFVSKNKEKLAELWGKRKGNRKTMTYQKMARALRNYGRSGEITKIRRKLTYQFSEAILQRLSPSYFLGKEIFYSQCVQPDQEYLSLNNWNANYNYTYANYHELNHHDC
In outline:
(§1)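 Binding signal is given per hexamer as its read frequency for a factor divided by its frequency in the tag-only sample. GST-fused human transcription factors were expressed in yeast, captured on glutathione beads, barcoded with DNA and pooled with that sample, then incubated with 200 nmole of a 16-mer random double-stranded DNA library in Tris/NaCl/DTT/glycerol buffer for 30 min at room temperature. The pools were then washed, crosslinked, proximity-ligated, amplified by PCR and sequenced on an Illumina NextSeq500.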

In another experiment the target is T2, GABPA (Homo sapiens, UniProt Q06546 1-454).
T2 sequence: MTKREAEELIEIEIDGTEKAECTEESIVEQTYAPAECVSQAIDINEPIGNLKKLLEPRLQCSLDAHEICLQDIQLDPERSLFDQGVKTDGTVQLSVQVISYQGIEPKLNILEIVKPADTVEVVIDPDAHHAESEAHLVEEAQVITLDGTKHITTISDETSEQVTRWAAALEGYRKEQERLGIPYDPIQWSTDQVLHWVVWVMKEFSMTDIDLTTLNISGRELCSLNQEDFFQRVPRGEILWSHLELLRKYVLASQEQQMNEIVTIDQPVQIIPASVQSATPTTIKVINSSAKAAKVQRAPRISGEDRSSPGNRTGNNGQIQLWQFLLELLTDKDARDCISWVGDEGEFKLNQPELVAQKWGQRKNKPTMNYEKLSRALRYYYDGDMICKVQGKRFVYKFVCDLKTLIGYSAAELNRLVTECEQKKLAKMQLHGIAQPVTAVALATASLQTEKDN
In outline: as §1

The next experiment has as its target T3, ELK3 (Homo sapiens, UniProt P41970 1-407).
T3 sequence: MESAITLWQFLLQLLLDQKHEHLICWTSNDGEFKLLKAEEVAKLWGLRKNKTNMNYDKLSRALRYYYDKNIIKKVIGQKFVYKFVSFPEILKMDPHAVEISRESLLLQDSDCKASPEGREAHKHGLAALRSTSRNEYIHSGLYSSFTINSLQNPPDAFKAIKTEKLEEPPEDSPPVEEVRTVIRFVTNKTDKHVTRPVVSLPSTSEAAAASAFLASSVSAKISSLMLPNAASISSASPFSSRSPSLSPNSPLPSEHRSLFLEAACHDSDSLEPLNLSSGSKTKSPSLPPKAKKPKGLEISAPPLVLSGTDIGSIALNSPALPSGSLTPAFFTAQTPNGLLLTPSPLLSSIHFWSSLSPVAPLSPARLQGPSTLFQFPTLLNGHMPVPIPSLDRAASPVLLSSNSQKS
The procedure, abridged: as §1

The next experiment deals with T4, FEV (Homo sapiens, UniProt Q99581 1-238).
T4 sequence: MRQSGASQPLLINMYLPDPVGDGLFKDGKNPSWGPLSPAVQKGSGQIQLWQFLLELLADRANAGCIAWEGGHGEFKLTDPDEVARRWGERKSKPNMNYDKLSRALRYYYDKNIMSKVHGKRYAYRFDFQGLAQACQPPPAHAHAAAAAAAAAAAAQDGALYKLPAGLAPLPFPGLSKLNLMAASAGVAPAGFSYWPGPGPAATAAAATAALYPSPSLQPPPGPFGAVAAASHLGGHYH
In outline:
as §1

The next experiment deals with ELF4 (Homo sapiens, UniProt Q99607 1-663). The procedure, abridged:
as §1

The target in a further experiment is T5, ELK4 (Homo sapiens, UniProt P28324-2 1-405).
T5 sequence: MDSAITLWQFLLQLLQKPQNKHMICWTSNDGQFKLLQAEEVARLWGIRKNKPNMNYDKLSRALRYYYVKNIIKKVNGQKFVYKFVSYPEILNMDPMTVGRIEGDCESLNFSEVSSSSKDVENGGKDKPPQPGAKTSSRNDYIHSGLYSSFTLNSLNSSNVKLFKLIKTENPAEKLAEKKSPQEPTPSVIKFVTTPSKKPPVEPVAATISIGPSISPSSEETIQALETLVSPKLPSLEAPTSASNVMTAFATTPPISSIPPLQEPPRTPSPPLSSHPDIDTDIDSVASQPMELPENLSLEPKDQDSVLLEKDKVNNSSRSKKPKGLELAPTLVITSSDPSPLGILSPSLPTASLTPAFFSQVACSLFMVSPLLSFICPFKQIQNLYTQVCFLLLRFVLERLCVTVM
In outline:
as §1

A further experiment concerns the target ETV6 (Homo sapiens, UniProt P41212 1-452). The procedure, abridged:
as §1

The next experiment deals with T6, ELK1 (Homo sapiens, UniProt P19419 1-428).
T6 sequence: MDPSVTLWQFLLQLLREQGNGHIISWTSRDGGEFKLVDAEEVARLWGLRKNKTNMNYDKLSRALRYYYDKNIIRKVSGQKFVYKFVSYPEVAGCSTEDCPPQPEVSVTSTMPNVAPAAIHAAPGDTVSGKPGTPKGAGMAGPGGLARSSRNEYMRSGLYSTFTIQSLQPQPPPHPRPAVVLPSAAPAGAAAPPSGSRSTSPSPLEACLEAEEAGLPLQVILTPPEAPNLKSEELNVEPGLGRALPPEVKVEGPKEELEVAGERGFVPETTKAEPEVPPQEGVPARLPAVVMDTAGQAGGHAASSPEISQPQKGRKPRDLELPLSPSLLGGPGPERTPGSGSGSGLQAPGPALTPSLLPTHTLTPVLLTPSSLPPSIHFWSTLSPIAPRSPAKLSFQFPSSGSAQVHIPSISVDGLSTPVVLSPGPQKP
In outline: as §1

For a further experiment, the target named is ELF1 (Homo sapiens, UniProt P32519 1-619). The procedure, abridged: as §1
In another experiment the target is SPIB (Homo sapiens, UniProt Q01892 1-262). In outline: as §1
The next experiment addresses T7, ERF (Homo sapiens, UniProt P50548 1-548).
T7 sequence: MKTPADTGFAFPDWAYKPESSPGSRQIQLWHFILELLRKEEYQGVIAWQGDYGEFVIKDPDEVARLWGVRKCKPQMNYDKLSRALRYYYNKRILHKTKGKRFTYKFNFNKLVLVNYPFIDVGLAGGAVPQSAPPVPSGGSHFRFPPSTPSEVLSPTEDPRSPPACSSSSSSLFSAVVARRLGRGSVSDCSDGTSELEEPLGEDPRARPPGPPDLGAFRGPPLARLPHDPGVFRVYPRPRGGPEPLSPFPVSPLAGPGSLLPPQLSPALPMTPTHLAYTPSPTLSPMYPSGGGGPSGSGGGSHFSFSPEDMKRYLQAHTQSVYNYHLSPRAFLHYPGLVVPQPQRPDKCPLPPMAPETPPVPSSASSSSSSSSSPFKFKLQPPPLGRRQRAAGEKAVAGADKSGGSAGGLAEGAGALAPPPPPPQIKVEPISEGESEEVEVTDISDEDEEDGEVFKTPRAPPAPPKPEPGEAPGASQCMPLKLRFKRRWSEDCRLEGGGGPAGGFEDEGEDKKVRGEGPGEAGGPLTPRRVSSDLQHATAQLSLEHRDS
The procedure, abridged:
as §1

Another experiment addresses T8, ETV3L (Homo sapiens, UniProt Q6ZN32 1-361).
T8 sequence: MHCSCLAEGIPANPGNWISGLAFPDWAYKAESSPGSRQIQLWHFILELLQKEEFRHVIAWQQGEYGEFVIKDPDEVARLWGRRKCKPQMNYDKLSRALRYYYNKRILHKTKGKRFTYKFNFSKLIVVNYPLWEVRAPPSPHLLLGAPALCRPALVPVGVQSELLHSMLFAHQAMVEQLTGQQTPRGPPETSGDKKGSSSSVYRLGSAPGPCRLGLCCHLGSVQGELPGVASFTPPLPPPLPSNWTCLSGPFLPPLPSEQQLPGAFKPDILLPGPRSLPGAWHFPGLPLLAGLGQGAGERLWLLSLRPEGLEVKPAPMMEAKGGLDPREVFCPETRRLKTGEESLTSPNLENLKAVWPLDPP
The procedure, abridged:
as §1

The target of another experiment is T9, ETS2 (Homo sapiens, UniProt P15036 1-469).
T9 sequence: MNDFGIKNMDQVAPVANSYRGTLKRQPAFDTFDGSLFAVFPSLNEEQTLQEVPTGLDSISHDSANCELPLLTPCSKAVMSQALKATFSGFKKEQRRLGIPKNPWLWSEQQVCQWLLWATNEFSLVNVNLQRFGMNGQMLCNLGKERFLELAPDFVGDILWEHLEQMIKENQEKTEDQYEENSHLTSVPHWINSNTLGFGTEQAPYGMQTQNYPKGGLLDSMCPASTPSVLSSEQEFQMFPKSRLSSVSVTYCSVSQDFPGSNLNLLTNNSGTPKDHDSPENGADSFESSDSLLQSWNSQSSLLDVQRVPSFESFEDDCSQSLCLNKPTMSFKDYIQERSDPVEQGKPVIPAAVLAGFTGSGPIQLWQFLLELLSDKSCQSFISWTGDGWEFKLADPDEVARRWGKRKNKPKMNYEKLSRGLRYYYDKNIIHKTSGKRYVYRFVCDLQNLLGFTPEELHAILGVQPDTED
The procedure, abridged:
as §1

The target of the next experiment is T10, SPDEF (Homo sapiens, UniProt O95238 1-335).
T10 sequence: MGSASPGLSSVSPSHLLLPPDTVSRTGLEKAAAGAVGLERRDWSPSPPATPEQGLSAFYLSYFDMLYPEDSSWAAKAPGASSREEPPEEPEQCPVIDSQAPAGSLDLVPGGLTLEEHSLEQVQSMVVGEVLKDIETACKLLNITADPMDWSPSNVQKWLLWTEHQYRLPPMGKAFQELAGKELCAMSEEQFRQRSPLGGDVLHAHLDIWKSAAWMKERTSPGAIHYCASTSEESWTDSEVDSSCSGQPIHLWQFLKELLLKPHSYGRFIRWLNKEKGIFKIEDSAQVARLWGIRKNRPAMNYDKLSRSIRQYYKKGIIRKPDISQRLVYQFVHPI
In outline: as §1

Chain of ETV6 (P41212 whole entry): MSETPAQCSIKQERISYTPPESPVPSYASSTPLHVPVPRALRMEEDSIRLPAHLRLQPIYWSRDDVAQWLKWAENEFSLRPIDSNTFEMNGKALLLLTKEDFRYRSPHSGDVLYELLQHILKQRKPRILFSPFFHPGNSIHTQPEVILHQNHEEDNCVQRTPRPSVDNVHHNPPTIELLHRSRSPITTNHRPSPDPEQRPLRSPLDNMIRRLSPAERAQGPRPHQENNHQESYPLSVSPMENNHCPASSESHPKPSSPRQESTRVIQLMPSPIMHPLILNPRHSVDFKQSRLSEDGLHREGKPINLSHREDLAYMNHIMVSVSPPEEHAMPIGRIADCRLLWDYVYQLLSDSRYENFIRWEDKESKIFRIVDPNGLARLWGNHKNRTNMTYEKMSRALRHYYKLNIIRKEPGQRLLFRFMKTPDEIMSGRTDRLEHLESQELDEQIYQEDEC
Chain of ELF1 (P32519 whole entry): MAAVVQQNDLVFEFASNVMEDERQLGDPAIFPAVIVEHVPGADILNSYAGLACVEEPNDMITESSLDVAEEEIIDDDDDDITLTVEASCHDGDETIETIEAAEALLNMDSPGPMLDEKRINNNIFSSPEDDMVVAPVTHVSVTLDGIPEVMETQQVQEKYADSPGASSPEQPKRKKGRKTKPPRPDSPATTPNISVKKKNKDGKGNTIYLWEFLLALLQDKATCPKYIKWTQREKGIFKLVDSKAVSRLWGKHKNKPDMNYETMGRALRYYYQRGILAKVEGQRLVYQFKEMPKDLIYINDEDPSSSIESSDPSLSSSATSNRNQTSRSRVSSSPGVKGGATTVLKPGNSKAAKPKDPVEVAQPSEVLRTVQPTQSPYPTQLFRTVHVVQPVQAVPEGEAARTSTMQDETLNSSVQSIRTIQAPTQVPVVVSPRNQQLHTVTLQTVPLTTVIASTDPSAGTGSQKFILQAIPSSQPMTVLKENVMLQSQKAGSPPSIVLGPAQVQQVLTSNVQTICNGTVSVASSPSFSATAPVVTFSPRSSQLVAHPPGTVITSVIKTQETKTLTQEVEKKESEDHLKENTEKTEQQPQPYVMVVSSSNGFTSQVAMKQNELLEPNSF
Chain of ELF4 (Q99607 whole entry): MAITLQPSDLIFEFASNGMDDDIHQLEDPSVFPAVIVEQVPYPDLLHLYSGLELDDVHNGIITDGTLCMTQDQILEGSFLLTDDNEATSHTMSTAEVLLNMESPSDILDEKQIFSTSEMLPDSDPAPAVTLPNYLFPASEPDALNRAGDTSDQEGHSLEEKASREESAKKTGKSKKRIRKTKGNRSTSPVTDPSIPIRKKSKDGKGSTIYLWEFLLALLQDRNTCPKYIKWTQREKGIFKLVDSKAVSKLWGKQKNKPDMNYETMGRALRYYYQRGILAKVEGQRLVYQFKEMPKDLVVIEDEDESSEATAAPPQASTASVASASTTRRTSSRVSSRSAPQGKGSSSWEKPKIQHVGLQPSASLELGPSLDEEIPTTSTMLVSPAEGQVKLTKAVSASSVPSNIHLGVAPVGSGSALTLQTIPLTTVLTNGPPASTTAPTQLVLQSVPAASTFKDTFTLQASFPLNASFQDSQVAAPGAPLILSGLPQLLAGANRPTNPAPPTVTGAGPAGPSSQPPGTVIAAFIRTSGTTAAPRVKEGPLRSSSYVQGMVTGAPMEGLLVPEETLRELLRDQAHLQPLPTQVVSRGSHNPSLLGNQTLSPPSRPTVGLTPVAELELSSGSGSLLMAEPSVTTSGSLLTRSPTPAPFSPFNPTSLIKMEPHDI
Chain of SPIB (Q01892 whole entry): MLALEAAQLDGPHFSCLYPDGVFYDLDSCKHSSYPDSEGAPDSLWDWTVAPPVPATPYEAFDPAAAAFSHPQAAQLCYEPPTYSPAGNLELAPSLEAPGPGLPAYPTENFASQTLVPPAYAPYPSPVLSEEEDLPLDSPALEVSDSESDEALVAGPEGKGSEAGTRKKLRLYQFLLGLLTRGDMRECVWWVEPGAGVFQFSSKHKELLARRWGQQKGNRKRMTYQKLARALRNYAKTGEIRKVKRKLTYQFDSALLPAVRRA

Turning to GGTCCA, the binding signal in the experiment with SPIC is 1.02 fold enrichment (6-mer frequency, TF over GST control).

Turning to GCGCCG, the binding signal with GABPA was 1.03 fold enrichment (6-mer frequency, TF over GST control); with ELK3 it was 1.02 fold enrichment (6-mer frequency, TF over GST control); in the experiment with FEV, 1.05 fold enrichment (6-mer frequency, TF over GST control); in the experiment with SPIC, 1.1 fold enrichment (6-mer frequency, TF over GST control); with ELF4, 1.03 fold enrichment (6-mer frequency, TF over GST control); in the experiment with ELK4 it was 1.03 fold enrichment (6-mer frequency, TF over GST control). Also, in the experiment with ETV6, the binding signal is 1.05 fold enrichment (6-mer frequency, TF over GST control).

In the case of GTATTG, the binding signal in the experiment with ELK1 was 1.01 fold enrichment (6-mer frequency, TF over GST control); with GABPA, 1.04 fold enrichment (6-mer frequency, TF over GST control); with ELF1, 1.04 fold enrichment (6-mer frequency, TF over GST control); in the experiment with SPIB, 1.1 fold enrichment (6-mer frequency, TF over GST control); with ELK3 it was 1.08 fold enrichment (6-mer frequency, TF over GST control); in the experiment with SPIC, 1.11 fold enrichment (6-mer frequency, TF over GST control). For the same sequence, the binding signal in the experiment with ELK4 is 1.05 fold enrichment (6-mer frequency, TF over GST control); in the experiment with ERF, 1 fold enrichment (6-mer frequency, TF over GST control); with ETV3L, 1.01 fold enrichment (6-mer frequency, TF over GST control); with ETS2, 1 fold enrichment (6-mer frequency, TF over GST control); in the experiment with SPDEF, 1 fold enrichment (6-mer frequency, TF over GST control).

(Values after publication PMC7862700, “An all-to-all approach to the identification of sequence-specific readers for epigenetic DNA modifications on cytosine”.)
